Consider 108 molecules from PubChem BioAssay AID2553 (Johns Hopkins Ion Channel Center, 2010).

The campaign covered roughly 310,000 compounds. About 3,300 (1.1%) were called active.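 How the source made its calls: active means B-score under library mean minus 3 SD, initial fluorescence not abnormally high, positive integrated signal ratio; inactive means the rest.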 Shown is part of a subset that was picked to be rich in actives.

For this assay, the target named is Short transient receptor potential channel 6 (Mus musculus) (UniProt Q61143). Nature of the assay: mouse TRPC6 channel inhibitors, primary screen, cell-based, HEK293, membrane potential dye (AID 2553).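 On B-score: B-score derived from integrated fluorescence ratio over the kinetic read; more negative B-score means stronger inhibition of depolarization.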 The conditions noted are these: ACh-evoked depolarization, at 10 µM; stronger effect = lower value.
Sequence of Short transient receptor potential channel 6 (Mus musculus) (Q61143 whole entry, looked up): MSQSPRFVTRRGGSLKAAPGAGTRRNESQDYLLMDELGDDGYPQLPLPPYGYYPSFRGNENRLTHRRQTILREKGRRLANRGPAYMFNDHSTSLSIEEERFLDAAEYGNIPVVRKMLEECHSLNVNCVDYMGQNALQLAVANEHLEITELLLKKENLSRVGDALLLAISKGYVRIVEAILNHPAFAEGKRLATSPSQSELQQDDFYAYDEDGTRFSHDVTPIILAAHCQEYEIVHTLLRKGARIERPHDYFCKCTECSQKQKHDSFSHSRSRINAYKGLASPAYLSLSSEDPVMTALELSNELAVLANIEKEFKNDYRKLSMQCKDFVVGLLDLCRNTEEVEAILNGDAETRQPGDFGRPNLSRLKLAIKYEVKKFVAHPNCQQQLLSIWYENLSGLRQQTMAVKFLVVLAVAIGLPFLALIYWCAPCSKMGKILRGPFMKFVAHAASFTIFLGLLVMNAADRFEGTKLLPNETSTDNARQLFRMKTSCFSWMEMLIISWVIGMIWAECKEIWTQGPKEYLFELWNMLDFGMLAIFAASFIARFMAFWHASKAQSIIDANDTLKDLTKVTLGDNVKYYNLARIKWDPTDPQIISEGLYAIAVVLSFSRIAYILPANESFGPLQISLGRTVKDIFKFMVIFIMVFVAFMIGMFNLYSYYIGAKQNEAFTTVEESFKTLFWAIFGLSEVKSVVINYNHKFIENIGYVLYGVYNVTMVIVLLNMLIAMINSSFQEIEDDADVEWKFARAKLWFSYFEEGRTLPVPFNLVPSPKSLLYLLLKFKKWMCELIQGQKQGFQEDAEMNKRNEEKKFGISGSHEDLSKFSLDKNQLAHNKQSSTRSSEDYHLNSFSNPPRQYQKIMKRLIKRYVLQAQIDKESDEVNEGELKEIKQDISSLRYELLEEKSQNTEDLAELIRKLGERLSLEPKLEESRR
With `CN1CCN(c2ccc([N+](=O)[O-])c(Sc3nc4ccccc4[nH]3)c2)CC1`, the B-score was -5.53 (active). The same measure for `CCN1CCC2(CCN(Cc3cn[nH]c3-c3ccc(OC)c(F)c3)C2)C1` (stereo not drawn): “inactive”; for `Cc1cccn2c(=O)c3cc(C(=O)NCCN4CCOCC4)c(=N)n(Cc4cccnc4)c3nc12`: “inactive”; for `OCCN1CCN(C(=S)c2ccc(-c3ccccc3)cc2)CC1`: “inactive”. With `COc1ccc(COCCN2CCN(S(=O)(=O)c3ccccc3)CCC2=O)cc1` the entry was “inactive”; with `Cc1ccc(C(=O)N2CC(=O)Nc3ccc(F)cc3C2c2ccc(F)cc2)cc1` (stereo not drawn), “inactive”. With `Cc1ccccc1-n1nc(C)c2c1N=C1C(Cl)=CC(Cl)=CN1C2c1ccc(C(=O)O)cc1` (stereo not drawn) the entry was “inactive”; with `COc1cc2c(cc1OC)C(c1cccc([N+](=O)[O-])c1)=NCC2`, “inactive”; with `CCOc1cccc(/C(O)=C2/C(=O)C(=O)N(CCOC)C2c2ccncc2)c1` (stereo not drawn), “inactive”. Take `N#C/C(=C1/CCCN1)c1ccccn1`: the B-score result was “inactive”. As to `Cc1ccc2c(c1)N(CC(=O)N1CCC(O)CC1)C(=O)CO2`, the B-score result is “inactive”. In the case of `O=C(CSc1nnnn1C1CCCC1)N1CCCCC1`, the B-score result was “inactive”. Take `CC(C)CCNc1nc(N2CCCC2)c2c(c1C#N)CCN(C)C2`: the B-score is -6.63 (active).

As to `Cc1ccccc1N1CCN(S(=O)(=O)c2ccc3ccccc3c2)CC1`, the B-score result is “inactive”. As for `O=S(=O)(Cc1nnnn1-c1ccccc1)c1ccccc1`, the B-score result was “inactive”. With `COc1ccc(OC)c(CNC(=O)Cn2nc(C)c3c(C)n(-c4ccc(C)cc4)nc3c2=O)c1` the entry was “inactive”; with `CCn1c(C)cc(=O)cc1-c1ccc(Cl)cc1`, “inactive”. Consider `Cn1c(=NC(=O)c2cnccn2)sc2ccccc21`, for which the B-score was -6.66 (active).

`CCOC(=O)C1=C(CN2CCc3ccccc32)NC(=O)NC1c1ccc(Cl)cc1` (stereo not drawn): the B-score entry is “inactive”. The same measure for `CC(C)c1ccc(NC(=O)Cn2ncc3ccccc32)cc1`: -5.5 (active). Consider `CCCCCOc1ccc(CSC2=NCCN2)cc1[N+](=O)[O-]`, for which the B-score was -7.13 (active).

For the molecule `CNC(=O)c1ccsc1NC(=O)c1ccc(S(=O)(=O)N2CCOCC2)cc1`, the B-score entry was “inactive”.

For the molecule `O=S(=O)(c1ccc(Br)c2ccccc12)N1CCOCC1`, the B-score result was “inactive”.

As to `O=C(NCc1ccc(Cl)cc1)NCc1ccc(Cl)cc1`, the B-score entry was “inactive”.

For the molecule `CCc1ccccc1NC(=O)CN(c1ccc(OC)cc1OC)S(=O)(=O)c1ccccc1[N+](=O)[O-]`, the B-score result is “inactive”.

With `CC(=O)Nc1ccc(NS(=O)(=O)c2cc(C)sc2C)cc1`, the B-score result is “inactive”.

With `O=C(NNS(=O)(=O)c1ccccc1)c1cnn(-c2ccc(Cl)cc2)c1C(F)(F)F`, the B-score entry is “inactive”. With `Cc1ccc(F)cc1NC(=O)N1CCCN(c2ccc(C(F)(F)F)cn2)CC1`, the B-score entry is “inactive”. As for `COc1ccccc1CCNC(=O)C(=O)NCCC1CCCCN1S(=O)(=O)c1cccs1` (stereo not drawn), the B-score entry is “inactive”.

With `Cc1ccc(S(=O)(=O)N2CCN(C(=O)c3ccc(-n4cncn4)c([N+](=O)[O-])c3)CC2)cc1`, the B-score result is “inactive”. The same measure for `CN(C)c1cc(N)c2ccccc2n1` (tested in a mixture with another compound): -9.26 (active); for `Cc1cccc(NC(=S)Nc2ccc(Br)cc2)c1`: “inactive”. The same measure for `CC(NCc1ccccc1OC1CCCC1)c1ccccc1` (stereo not drawn): -8.19 (active); for `CN(Cc1cccc2ncccc12)C(=O)CC1C(=O)NCCN1Cc1ccc(F)cc1` (stereo not drawn): “inactive”. With `CSCCC(NC(=O)c1cc([N+](=O)[O-])cc([N+](=O)[O-])c1)c1nc2ccccc2[nH]1` (stereo not drawn), the B-score result was “inactive”.

Regarding `Fc1ccccc1Cn1cnc(NC(=S)NCCc2ccccc2)n1`, the B-score result is “inactive”. Regarding `Cc1nnc(C)n1/N=C/c1ccc(C(C)C)cc1`, the B-score result was “inactive”. With `Cc1c(CCO)sc[n+]1CC(=O)OC12CC3CC(CC(C3)C1)C2` the entry was “inactive”; with `Nc1nc(-c2ccccc2)cc(-c2ccccc2)n1`, “inactive”.

For the molecule `NC(=O)COc1ccc(/C=N/NC(=O)C2CCCN2S(=O)(=O)c2ccc(Cl)cc2)cc1` (stereo not drawn), the B-score entry is “inactive”. With `CC(=O)Nc1ccc(NC(=O)CN2CCCC(C)C2)c(Cl)c1` (stereo not drawn) the figure was -5.66 (active); with `O=C(CSc1nc2ccccc2[nH]1)N/N=C/C=C\c1ccccc1[N+](=O)[O-]`, “inactive”; with `CCc1nnc(NC(=O)CSc2nnnn2-c2cccc(C(C)=O)c2)s1`, “inactive”.

Regarding `C#CC(CCN1CCCCC1)(OC)c1ccccc1` (stereo not drawn), the B-score entry was “inactive”. As to `CCCCc1nc(NCCN)c(C#N)c2c1CSC(C)(C)C2`, the B-score was -5.09 (active). Turning to `Cc1ccc2nc(Nc3ccccc3)cc(C)c2c1`, the B-score result is “inactive”. With `COc1ccc(NC(=O)C2CCN(S(=O)(=O)c3ccc4[nH]c(=O)oc4c3)CC2)c(OC)c1` the entry was “inactive”. With `CCOC(=O)C1=C(CSc2nnnn2C)N(C)C(=O)NC1c1ccccc1` (stereo not drawn), the B-score result is “inactive”. For the molecule `CC(=O)OC(COc1ccc(F)cc1)Cn1cnc2ccccc21` (stereo not drawn), the B-score entry was “inactive”. Take `c1ccc(C2CNCc3c2ccc2ccccc32)cc1` (stereo not drawn): the B-score is -5 (active).

Consider `CN(N)c1nc(N2CCCC2)nc(N2CCCC2)n1`, for which the B-score result is “inactive”. On to `Cn1c(=O)n(C)c2cc(C(=O)Nc3ccc(Br)cc3)ccc21`, for which the B-score entry was “inactive”. With `COc1ccccc1OCCNCC(O)COc1cccc2[nH]c3ccccc3c12` (stereo not drawn), the B-score was -7.01 (active).

With `COC(=O)c1ccc(CNC(=O)C2CCC(=O)N(Cc3ccccn3)C2)cc1` (stereo not drawn), the B-score entry was “inactive”. The same measure for `O=C(Nc1cccc2ccccc12)N1CCN(Cc2ccc3c(c2)OCO3)CC1`: “inactive”; for `CCOC(=O)N1CCN(C(=O)c2ccc3c(c2)N(Cc2ccc(C)cc2)CCS3)CC1`: -7.3 (active). In the case of `O=C1c2ccccc2C(=O)c2c1cccc2N1CCN(Cc2ccccc2)CC1`, the B-score was -9.75 (active). With `Cc1cc(NC(=O)C(C)SCC(=O)Nc2ccccc2N2CCCCC2)no1` (stereo not drawn) the entry was “inactive”; with `COc1ccc(Cl)cc1NC(=O)CCS(=O)(=O)c1cc2c(cc1C)NC(=O)CO2`, -5.71 (active).

With `CCCC(=O)Nc1ccc(C(=O)NCCCn2ccnc2)cc1`, the B-score was -6.02 (active). As for `CCC(=O)NC(Nc1nc2ccc(C)cc2s1)(C(=O)OC)C(F)(F)F` (stereo not drawn), the B-score entry is “inactive”.

On to `CC(C)C(=O)N1c2ccccc2NC2=C(C(=O)CCC2)C1c1ccc(N(C)C)cc1` (stereo not drawn), for which the B-score entry is “inactive”.

Regarding `Cc1ccc(NC(=O)COC(=O)CNC(=O)c2ccc(Cl)cc2Cl)cc1S(=O)(=O)N1CCOCC1`, the B-score result is “inactive”. As for `Cc1cccc(N2CCN(C(c3ccc(N(C)C)cc3)c3nnnn3C(C)(C)C)CC2)c1C` (stereo not drawn), the B-score entry is “inactive”. Regarding `CC(C)c1ccc(OCC(O)CN2CCN(c3ccccn3)CC2)cc1` (stereo not drawn), the B-score result was “inactive”. As for `Cn1c(=O)n(C)c2cc(C(=O)Nc3ccc4c(c3)OCO4)ccc21`, the B-score is -7.03 (active). The same measure for `CCc1ccc(NC(=O)CS(=O)CC(=O)N2CCN(c3ccccc3F)CC2)cc1` (stereo not drawn): “inactive”; for `CCC(C)(C)c1ccc(OCC(=O)N(C)C)c(C(C)(C)CC)c1`: “inactive”; for `CC(C)(C)c1ccc(C(=O)NCc2nnc(SCC(=O)N3CCCc4ccccc43)n2-c2ccccc2)cc1`: “inactive”. The same measure for `COc1ccc(NC(=O)CCS(=O)(=O)c2cc3c(cc2Cl)NC(=O)CO3)cc1OC`: “inactive”; for `CCCOc1ccc(Cn2ccnc2)cc1[N+](=O)[O-]`: “inactive”; for `Cc1cc(C)c2oc(C(=O)Nc3ccc(S(=O)(=O)Nc4nccc(C)n4)cc3)cc(=O)c2c1`: “inactive”. With `Cc1cc(OCCCCOc2ccc(C#N)cc2)ccc1[N+](=O)[O-]` the entry was “inactive”. For `COC(=O)c1sccc1-n1cccc1C(=O)C(=O)N1CCCCC1`, the B-score entry was “inactive”. The same measure for `CCOc1ccc(C2/C(=C(/O)c3ccc4c(c3)CC(C)O4)C(=O)C(=O)N2CCCn2ccnc2)cc1` (stereo not drawn): “inactive”. With `Cc1ccc(NC(=S)N(CCCN2CCCC2)Cc2cccn2Cc2ccc(Cl)cc2)cc1`, the B-score is -5.03 (active). On to `CCOC(=O)c1sc2nc(C)[nH]c(=O)c2c1C`, for which the B-score result is “inactive”. On to `O=C(NCCN1CCOCC1)c1cc(-c2cccs2)nc2ccccc12`, for which the B-score entry is “inactive”. With `COc1ccc(NC(=S)N2N=CCC2c2ccccc2)cc1` (stereo not drawn) the entry was “inactive”; with `O=C(NCCO)C(=O)NCC(c1ccc2c(c1)OCO2)N1CCN(c2ccc(F)cc2)CC1` (stereo not drawn), “inactive”; with `O=C(CN1CCOCC1)Nc1ccc(NC(=O)CN2CCOCC2)c(Cl)c1`, “inactive”. Consider `CCCOc1ccc(C2c3c(oc4cc(C)c(C)cc4c3=O)C(=O)N2CCCN2CCOCC2)cc1` (stereo not drawn), for which the B-score result is “inactive”. The same measure for `COc1ccc(CCn2c(=N)c(C(=O)NCC3CCCO3)cc3c(=O)n4cccc(C)c4nc32)cc1OC` (stereo not drawn): “inactive”; for `O=C(NCCCN1CCCCC1)C1CCCN(c2ncnc3c2nc2n3CCCCC2)C1` (stereo not drawn): “inactive”. With `Cc1ccc(S(=O)(=O)N(c2cccc(C)c2)C2CCS(=O)(=O)C2)cc1` (stereo not drawn) the entry was “inactive”; with `CCOC(=O)N1CCC(N2Cc3cccc(C(=O)Nc4ccc(S(=O)(=O)N(CC)CC)cc4)c3C2=O)CC1`, “inactive”; with `Cc1ccc(NC(=O)CCOc2ccccc2)cc1S(=O)(=O)Nc1ccccc1Cl`, “inactive”. With `COc1ccc(OCc2cc(C(=O)N3CCCC3)no2)c2ccccc12` the entry was “inactive”; with `O=C1C2N=NN(CC(=O)N3N=C(c4cccc5ccccc45)CC3c3ccccc3)C2C(=O)N1c1ccccc1` (stereo not drawn), “inactive”; with `COc1ccc(-c2ccc3nnc(SCC(=O)Nc4ccc(NC(C)=O)cc4)n3n2)cc1`, “inactive”. As for `CS(=O)(=O)N1CCN(c2ccc(C(=O)NC3C4CC5CC(C4)CC3C5)cc2[N+](=O)[O-])CC1` (stereo not drawn), the B-score entry is “inactive”. `Cc1nnc(SCc2ccc(C(=O)c3ccc(Cl)cc3)o2)n1-c1ccccc1`: the B-score was -6.02 (active). For `O=C(Nc1cccc(Cl)c1)Nc1ccccc1NS(=O)(=O)c1cccs1`, the B-score was -5.11 (active). On to `Cn1c(=NC(=O)c2ccco2)sc2cccc(F)c21`, for which the B-score result is “inactive”. `COC(=O)c1cccc(N(C(=O)c2ccco2)C(C(=O)NC2CCCC2)c2ccco2)c1` (stereo not drawn): the B-score result is “inactive”.

Regarding `Cc1ccc(C(O)P(=O)(OC(C)C)c2ccc(N(C)C)cc2)cc1` (stereo not drawn), the B-score result was “inactive”. With `CN=C1C=C/C(=N/N=c2\ccn(O)cc2C)C=C1C`, the B-score result is “inactive”. Consider `Cc1cc(Cl)ccc1C(=O)C1CCCN(C(=O)c2nonc2C)C1` (stereo not drawn), for which the B-score result was “inactive”.

With `CCOC(=O)N1CCN(CCC(=O)Nc2cc(OC)ccc2OC)CC1`, the B-score entry was “inactive”.

With `O=C(Nc1ccc(Br)cc1F)C1CC(=O)N(C2CCCCC2)C1` (stereo not drawn), the B-score entry is “inactive”.

As to `CCOc1ccc(NC(=O)CSc2nncn2C)cc1`, the B-score entry was “inactive”. As to `O=C(CN1C(=O)S/C(=C\c2ccccc2Cl)C1=O)NC1C=CS(=O)(=O)C1` (stereo not drawn), the B-score result is “inactive”. With `CC(=O)Oc1cccc(C(=O)Nc2ccccc2NC(=O)c2cccc(OC(C)=O)c2)c1` the entry was “inactive”. The same measure for `C/C(=N\NC(=O)C1(C)CC1(Br)Br)c1ccc(C)cc1C` (stereo not drawn): “inactive”. As for `CCS(=O)(=O)N1CCC(C(=O)N2CCN(c3ccccc3)CC2)CC1`, the B-score entry was “inactive”.

Regarding `Nc1nc(NCCCN2CCOCC2)nc(Nc2ccccc2)c1[N+](=O)[O-]`, the B-score entry is “inactive”. With `O=C(NCCc1c[nH]c2ccccc12)C1CCN(Cc2ccc(Br)cc2)CC1` the figure was -5.11 (active).

Regarding `Nc1ccc(C(=O)N2CCN(S(=O)(=O)c3ccc(Cl)cc3)CC2)cc1[N+](=O)[O-]`, the B-score was -5.95 (active).
